The nature of assay [1]: NCI Yeast Anticancer Drug Screen. Data for the mec2-1 strain (AID 157). The note with it: S. cerevisiae mec2-1 strain, at 50.0 µM, stronger effect = higher value. The gist of the method: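 Yeast mec2-1 mutant treated with compound. Readout: growth inhibition vs vehicle controls.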
The nature of assay [2]: NCI Yeast Anticancer Drug Screen. Data for the sgs1 mgt1 strain (AID 161).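 Further: 0% = growth of cultures given vehicle only.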 To be noted: S. cerevisiae sgs1 mgt1 strain, at 50.0 µM, stronger effect = higher value. The gist of the method: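 Inhibition of yeast growth, normalised to vehicle-treated controls, is reported for a strain bearing genetic alterations in DNA damage repair.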
Assay [3] is described as follows: NCI Yeast Anticancer Drug Screen. Data for the cln2 rad14 strain (AID 165).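 Further: 0% = growth equal to vehicle treated cultures.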 To be noted: S. cerevisiae cln2 rad14 strain, at 50.0 µM, stronger effect = higher value. The gist of the method: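 cln2 rad14 yeast strain; compound exposure; growth inhibition read vs vehicle controls.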
A short description of assay [4]: NCI Yeast Anticancer Drug Screen. Data for the bub3 strain (AID 167). The note with it: S. cerevisiae bub3 mutant strain, at 50.0 µM, stronger effect = higher value. The gist of the method: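 Whole-cell yeast assay. The mutant strain was incubated with compounds, and growth inhibition was determined by comparison with vehicle-treated cells.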
Assay [5] can be described thus: NCI Yeast Anticancer Drug Screen. Data for the mlh1 rad18 strain (AID 175). The note with it: S. cerevisiae mlh1 rad18 strain growth inhibition; at 50.0 µM; stronger effect = higher value. The procedure, abridged:
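Yeast w/ defined DNA-repair lesions; compound exposure; growth vs vehicle controls → % inhibition.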

Each structure is given as a SMILES string. Compounds without any hit were thinned out: in the full panel of roughly 79,000, 15% have a hit. A number with no mark means an inactive call. Active and inactive are the calls of the source. No stated cut-off is given here; in the data, active means growth inhibition above about 70%; inactive means the rest.

Take `Cc1cc2c3ccc(C)[n+](C)c3ccc2n1C`: the growth inhibition in assay [1] was 5.9%; in assay [2] it was 10.6%; in assay [3], -66.6%; in assay [4] it was 7.65%; in assay [5], -5.25%.
Consider `O=Cc1c(O)c2ccccc2[nH]c1=O`, for which the growth inhibition was 1.35% in assay [1]; -1.55% in assay [2]; 9.5% in assay [3]; 4.2% in assay [4]; 3.85% in assay [5].
For `CS(=O)(=O)c1ccc(/C=C\C(=O)O)cc1`, the growth inhibition was 9% in assay [2], -8.4% in assay [3], -3.7% in assay [4] and 19.2% in assay [5].
As for `Oc1cc2ccccc2c(-c2c(O)c(O)cc3ccccc23)c1O`, the growth inhibition in assay [1] is 85% (active); in assay [2], 83.7% (active); in assay [3], 83.6% (active); in assay [4] it was 87% (active); in assay [5] it was 91.7% (active).
As for `CCOc1ccc2c(c1)c(C)cc(C)[n+]2CC`, the growth inhibition in assay [1] was -41%; in assay [2] it was -13.2%; in assay [3], -7.9%; in assay [4] it was 13%; in assay [5] it was -3.4%.

Source of the values: PubChem BioAssay (NCI).
